Screening data (PubChem)
Compounds with a hit are over-represented: about 4.5% of the library has one in this group of screens.
HDAC3 inhib: human HDAC3 inhibition. 320,000 tested, 0.15% active. AID 2718. recombinant HDAC3, fluorogenic peptide/trypsin coupled, fluorescence. inhibition, % at 8.3 µM. O15379; in the data active = inhibition above about 26%, passing the limit was not always enough
Rtt109 HAT inh: C. albicans Rtt109 histone acetyltransferase inhibition | purified Rtt109/Vps75, ThioGlo CoA-SH fluorescence, 4 h | AID 540336 | 330,000 tested, 0.16% active | Q5AAJ8 | inhibition, % at 34.9 µM;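 active = inhibition of at least 50% in every replicate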
ALR inh: inhibitors of human sulfhydryl oxidase ALR; P55789; purified ALR, DTT oxidation, H2O2 HRP-luminol luminescence; inhibition, % (test concentration not listed); 290,000 tested, 3.8% active; AID 485317;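 active = mean replicate inhibition above about 79%, with every replicate also reaching it, limit read from the data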
GRK2 inh: human GRK2 inhibition via aptamer displacement | 330,000 tested, 0.59% active | bead flow cytometry, FAM-aptamer displacement from GRK2 | inhibition of aptamer binding, % at 10 µM;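 active = inhibition of aptamer binding above 40%, roughly 3 SD of noise, on plates passing a quality check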;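 note: median bead fluorescence of bound FAM aptamer so fluorescent compounds give negative values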
Target sequence (P25098 whole entry, looked up): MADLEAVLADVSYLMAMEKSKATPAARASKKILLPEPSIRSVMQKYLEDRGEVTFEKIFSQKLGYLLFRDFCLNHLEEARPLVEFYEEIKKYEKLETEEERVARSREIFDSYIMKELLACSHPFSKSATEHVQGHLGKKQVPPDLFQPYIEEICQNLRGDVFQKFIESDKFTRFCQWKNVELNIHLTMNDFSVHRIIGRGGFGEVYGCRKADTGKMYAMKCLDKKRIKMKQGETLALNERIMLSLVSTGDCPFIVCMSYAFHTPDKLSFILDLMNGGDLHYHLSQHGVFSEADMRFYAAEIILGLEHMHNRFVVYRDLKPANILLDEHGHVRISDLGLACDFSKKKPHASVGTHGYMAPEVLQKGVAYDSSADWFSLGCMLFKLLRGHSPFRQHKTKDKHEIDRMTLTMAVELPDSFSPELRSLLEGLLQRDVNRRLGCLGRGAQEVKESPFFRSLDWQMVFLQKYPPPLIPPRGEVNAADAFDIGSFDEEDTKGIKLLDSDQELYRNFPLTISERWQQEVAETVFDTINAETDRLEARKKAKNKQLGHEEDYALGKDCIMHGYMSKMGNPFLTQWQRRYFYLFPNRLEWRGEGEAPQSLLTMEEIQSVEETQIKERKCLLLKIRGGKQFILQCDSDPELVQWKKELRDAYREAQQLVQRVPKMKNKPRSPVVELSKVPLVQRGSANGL
Efflux pump inh: blocks antifungal efflux pumps in multiplex yeast assay; S. cerevisiae Candida pump triplex, Nile Red efflux; inhibition, % at 10 µM; 330,000 tested, 0.44% active;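 active = plate passing quality check with inhibition over a set limit, or well fluorescence over plate mean plus 4 SD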;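 note: Nile Red retained in pooled yeast measured as flow cytometry median fluorescence; 0% = buffer negative control and 100% = Enniatin B positive control; higher means more Nile Red kept so more efflux inhibition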
Rce1 inh: yeast Ras-converting enzyme inhibition; yeast membranes, quenched prenylated peptide cleavage fluorescence; calls only; 290,000 tested, 0.27% active;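 active = fall in fluorescence gain of 50% or more versus controls, with final raw signal at or below 3038400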;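 note: plate controls were neutral control wells for no effect and wells lacking membranes for full effect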
GRK2 inh confirm: confirmation of human GRK2 inhibitors displacing RNA aptamer; shares compounds with GRK2 inh; bead-bound GRK2, FAM-aptamer displacement, flow cytometry; aptamer displacement, % at 10 µM; 2,000 tested, 4% active;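 active = aptamer displacement above 40%, near three times the noise of non-fluorescent compounds, on plates passing quality checks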;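 note: negative values mostly reflect intrinsic compound fluorescence rather than true enhancement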
Aptamer quench SP: aptamer fluorescence quenching in GRK2 counter-screen. shares compounds with GRK2 inh. Carboxyfluorescein RNA aptamer on beads, flow cytometry quenching; active compounds read low. fluorescence response (% of DMSO), % at 10 µM. 2,000 tested, under 10 active;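 active = compounds that quench the bead-bound fluorescent RNA probe, cutting fluorescence to under half of the solvent control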;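 note: counterscreen run without GRK2 so only probe quenching by compound is measured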
GRK2 confirm 2: human GRK2 inhibition confirmation, cherry pick 2. shares compounds with GRK2 inh. bead-bound GRK2, FAM-aptamer displacement, flow cytometry. inhibition of aptamer binding, % at 10 µM. 360 tested, under 10 active;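 active = inhibition of aptamer binding above 40%, about triple the noise seen with nonglowing compounds, on plates passing quality control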;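 note: negative values mostly come from compounds that fluoresce themselves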
FAM quench SP: counter-screen for GRK2 binding hits: quenchers of fluorescent RNA aptamer; 360 tested, under 10 active; AID 588494; fluorescence response vs DMSO, % at 10 µM; shares compounds with GRK2 inh; carboxyfluorescein RNA aptamer beads, flow cytometry quenching; active compounds read low;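 active = response vs DMSO under 50%, meaning signal dropped by over half, treated as fluorescence quencher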;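 note: labelled aptamer on streptavidin beads without GRK2 as a quench counter-screen; 100% = bead fluorescence of DMSO wells and lower means quenching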
The depositor's hits bear a star; i = inactive; x = no result shown.

SMILES	HDAC3 inhib	Rtt109 HAT inh	ALR inh	GRK2 inh	Efflux pump inh	Rce1 inh	GRK2 inh confirm	Aptamer quench SP	others
CC(=O)n1cc([C@@H]2C=C(C(=O)Nc3ccccc3)O[C@H](OCc3ccc(CO)cc3)C2)c2ccccc21	-3.3	1.2	-1.4	64.0*	0.2	i	-0.6	99.8
OCC1(Cc2ccccc2F)CCCN(Cc2c(F)ccc(F)c2F)C1 (centres undefined)	-0.3	1.7	-0.4	1.0	0.1	i	x	x
Nc1[nH][nH]c(=O)c1N=Nc1ccccc1	x	6.4	x	x	x	x	x	x
O=C(CCOc1ccccc1)Nc1ccnn1C1CCN(C(=O)CCC(F)(F)F)CC1	4.2	-19.8	1.0	98.0*	0.0	i	0.0	97.9
O=C(Cc1ccccc1)Nc1ccccc1C(=O)NCC1CCCO1 (centres undefined)	-2.6	-10.2	-18.2	1.0	0.0	i	x	x
O=C(NNc1ccccc1C(F)(F)F)c1sccc1Br	-1.7	-10.6	-0.5	99.0*	0.1	i	0.8	94.6
O=C(CCl)N=c1sccn1Cc1ccccc1Cl	x	-0.8	x	2.0	-0.2	i	x	x
COc1ccc(CCNS(=O)(=O)c2ccc3c(c2)CCCC3)cc1OC	-0.1	-0.2	-5.1	42.0*	-0.3	x	x	x	GRK2 confirm 2=18.2;FAM quench SP=101.0
O=C1C2CCCN2C(c2cccs2)N1c1ccc(F)cc1 (centres undefined)	-4.0	-3.8	0.1	0.0	0.0	i	x	x
CC1Cc2nc(SCC(=O)N3CCCC3)n(C)c(=O)c2S1 (centres undefined)	x	-1.5	19.4	100.0*	0.1	i	-0.8	95.6
C=CCn1c(SCC(=O)N(C)CC(=O)Nc2ccc(C)cc2)nnc1-c1ccncc1	-6.3	1.6	-1.5	1.0	-0.4	x	x	x
O=C(Cn1nc(CNc2ccc(Br)cc2)[n+]2c1CCCCC2)c1ccc([N+](=O)[O-])cc1	3.7	6.8	17.9	86.0*	-0.1	i	-27.6	94.0
CC(=O)c1cccc(NC(=O)CN2C(=O)NC3(CCCCCCC3)C2=O)c1	1.9	2.2	-6.1	100.0*	0.1	i	-30.9	99.2
Cc1ccc2nc(-c3ccccc3)nn2c1	x	-5.6	x	x	x	x	x	x
CC1(C)CC(=O)C2=C(C1)c1c(ccc3ccccc13)NC2c1ccc(OCC(=O)O)cc1 (centres undefined)	-18.2	-0.9	-1.0	78.0*	0.2	i	-0.1	93.8
COc1cc(C(=O)NCCCNc2nc3cc(C)cc(C)c3cc2C#N)cc(OC)c1OC	-1.6	1.1	-3.2	0.0	0.2	i	x	x
CC1(C)CC(=O)C2=C(C1)Nc1cc3c(cc1C2c1ccc2c(c1)OCO2)OCO3 (centres undefined)	10.0	-95.3	-23.7	4.0	-0.4	i	x	x
[O-]/C(=C(\C(=S)Nc1ccc(Cl)cc1)[n+]1ccccc1)c1ccc(OC(F)F)cc1	-0.5	-0.2	27.0	53.0*	-0.2	i	0.8	105.1
O=S(=O)(N/N=C\C=C\c1ccccc1)c1ccc(Br)cc1	4.3	0.1	13.4	2.0	-0.1	i	x	x
C[n+]1ccn(CC(=O)c2cccs2)c1	-7.1	-2.8	29.6	2.0	-0.1	i	x	x
COc1ccc(C2=CC(=O)OC3(CCCCC3)O2)cc1	-5.7	5.5	-5.7	0.0	0.0	i	x	x
Cc1nc(SCC(=O)O)c(C#N)c2c1CCCC2	5.4	-2.4	-8.2	82.0*	-0.1	i	15.4	101.2
